Bioassay records from PubChem BioAssay.
In the library only some 2.3% were active in any assay of this set; here they are far more common.
Coupling enz = inhibits coupling enzyme system, counter-screen for aldolase hits. coupling enzyme system counterscreen, AmpLite Red fluorescence. activity change, negative = inhibition, % at 58.2 µM, hits read low. 290,000 compounds, 0.67% hits. AID 2472; in the data active = activity change below about -30%
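Final compound at 57.5 uM, incubated 10 min at RT with coupling enzyme reagent (glyceraldehyde-3-phosphate), then 20 min with substrate and AmpLite Red detection. Fluorescence read at 525/598 nm; tests interference with the coupling assay, not aldolase inhibition.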
USP1 inh = USP1/UAF1 (human) deubiquitinase inhibition; recombinant USP1/UAF1, Ub-Rhodamine cleavage fluorescence; Potency, µM (top dose mostly 57.1 µM), for inactives: at the highest dose activity change, negative = inhibition, actives largely listed as inhibitors; 390,000 compounds, 0.23% hits; O94782; AID 743255; note: potency is the fitted concentration of half-maximal effect; nearly all actives have a fitted effect of over 60% in size
Target sequence (O94782 whole entry, looked up): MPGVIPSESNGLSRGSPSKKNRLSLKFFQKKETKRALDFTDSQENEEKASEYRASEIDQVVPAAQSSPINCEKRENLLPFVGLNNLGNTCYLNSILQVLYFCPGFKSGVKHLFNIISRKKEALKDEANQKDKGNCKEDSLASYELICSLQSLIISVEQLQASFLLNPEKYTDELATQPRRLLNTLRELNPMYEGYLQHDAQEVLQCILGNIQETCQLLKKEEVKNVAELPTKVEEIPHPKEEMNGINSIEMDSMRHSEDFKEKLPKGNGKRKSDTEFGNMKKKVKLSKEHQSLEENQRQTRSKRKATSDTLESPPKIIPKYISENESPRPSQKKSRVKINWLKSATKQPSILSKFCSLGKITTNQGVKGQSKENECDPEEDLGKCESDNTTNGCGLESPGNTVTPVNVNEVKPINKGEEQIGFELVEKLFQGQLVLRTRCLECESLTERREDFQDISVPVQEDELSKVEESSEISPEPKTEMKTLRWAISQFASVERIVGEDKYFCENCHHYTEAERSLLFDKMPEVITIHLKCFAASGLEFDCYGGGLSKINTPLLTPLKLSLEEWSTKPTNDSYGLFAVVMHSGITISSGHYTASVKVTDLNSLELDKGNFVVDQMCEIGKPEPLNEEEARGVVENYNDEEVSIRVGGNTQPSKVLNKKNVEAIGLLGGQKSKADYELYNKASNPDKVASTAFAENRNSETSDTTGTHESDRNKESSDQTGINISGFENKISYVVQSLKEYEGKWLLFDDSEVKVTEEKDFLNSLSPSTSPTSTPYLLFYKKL
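USP1/UAF1 complex at 1 nM was preincubated with compound for 15 min at room temperature, then Ub-Rho substrate (150nM final) was added. Fluorescence (480/540 nm) was read kinetically, 6 reads every 60 seconds.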
Tau fibril ThT = inhibitors of human tau fibril formation, thioflavin T binding; recombinant tau K18 P301L, heparin-induced fibrillization, ThT fluorescence; Potency, µM (doses to about 57.4 µM), without a hit: top-dose activity, negative = inhibition, actives largely listed as inhibitors; 270,000 compounds, 2.1% hits; AID 1460; note: potency is the fitted concentration of half-maximal effect; nearly all actives have a fitted effect of over 55% in size
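Aggregation was driven by heparin (20 uM final) acting on recombinant tau […] bearing P301L in 100 mM sodium acetate pH 7; fibrils were detected with Thioflavin T.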
Tau FP inhib = tau fibrillization inhibition (FP) | 280,000 compounds, 0.39% hits | Potency, µM (doses to about 57.7 µM), for inactives: at the top dose activity, negative = inhibition, most hits filed as inhibitors | K18 P301L tau heparin fibrillization, Alexa594 FP, 6 h | AID 1468 | P10636; note: potency is the fitted concentration of half-maximal effect; nearly all actives have a fitted effect of over 55% in size
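FP of Alexa 594-tau after heparin (20 uM) induction. Substrate: human K18 P301L, 15 uM unlabeled, 0.24 uM labeled. Buffer 100 mM sodium acetate pH 7. 6 hr, 37 C.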
Tau fluor counter = counter-screen for tau fibril formation inhibitors. tau K18 P301L (four-repeat tau fragment) Alexa594 fluorescence, heparin fibrillization. Potency, µM (top dose mostly 57.7 µM), inactives show at the highest dose activity change, negative = decrease. 280,000 compounds, 0.93% hits. AID 1463; note: potency is the fitted concentration of half-maximal effect; nearly all actives have a fitted effect of over 55% in size
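Human K18 P301L tau (15 uM unlabeled plus 0.24 uM Alexa 594-labeled, final) in 100 mM sodium acetate pH 7 was mixed with compound and 20 uM heparin and incubated 6 hr at 37 C.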
The depositor's hits bear a star; ? = inconclusive; nt = no result shown; [ ] = another dose, or the depositor's remark. Unless noted, calls come from the whole dose curve; as a rule, active = well fitted curve in the direction sought with a large enough effect; inconclusive = small, poorly fitted or top-dose-only effect, or another doubt; inactive = no such curve, though single readings can be large; an effect the other way counts as inactive or inconclusive. % is set by controls: 0 for no effect and ±100 for the full control effect.

SMILES	Coupling enz	USP1 inh	Tau fibril ThT	Tau FP inhib	Tau fluor counter
Cc1cccc(N2CCC(N3CCN(C4CCCCC4)C(CCO)C3)CC2)c1C (configuration not stated)	-10	-9%	10µM*	-57%	-39%
COc1ccc(C(=O)c2ccccc2)c2c(O)ccc(C(=O)c3ccccc3)c12	0	-7%	?	9%	?
CC1CCN(C(c2ccc(N(C)C)cc2)c2nnnn2C(C)(C)C)CC1 (configuration not stated)	1	-10%	10µM*	-4%	?
CCCCCn1c(=O)[nH]c2cc(C(=O)NCc3ccc(OC)cc3)ccc2c1=O	nt	-13%	-8%	?	-6%
CC(=NNC(=O)c1ccncc1)c1ccccc1O	nt	-6%	nt	nt	nt
COc1ccc(OC)c(CCNC(=O)c2cnn(-c3ccccc3)c2C2CCN(C(=O)OC(C)(C)C)CC2)c1	nt	-10%	-9%	3%	-4%
Cc1ccc(NC(=O)Cc2c[nH]c3ccccc23)cc1S(=O)(=O)N1CCCCCC1	-5	-17%	-8%	8%	14µM*[quencher]
COc1cccc(-c2cnc(NCc3cc(Cl)ccc3O)n2C)c1	2	-11%	?	15%	20µM*[quencher]
Cc1nccn1CC1CCc2c(c3ccccc3n2C)C1=O (configuration not stated)	1	3%	nt	nt	nt
c1cncc(-c2nnc(-c3cccnc3)nn2)c1	-41*	-20%	?	?	-11%
Cc1ccc(C)c(S(=O)(=O)Nc2cc(SCC(=O)O)c(O)c3ccccc23)c1	-53*	?	3.5µM*	7.9µM*	?
CCN(CC)c1ccc(/C=N/NC(=O)c2cnccn2)cc1	3	-18%	14µM*	-4%	-17%
Cc1cc(C)cc(N2CCn3c2nc2c3c(=O)n(CCc3ccccc3)c(=O)n2C)c1	nt	-19%	-4%	2%	-3%
CCN(CC)c1ccc(NC(=S)Nc2ccc(F)cc2)cc1	-25	-10%	13µM*	?	?
Cc1ccc(S(=O)(=O)Nc2cccc3ncccc23)cc1	-1	-1%	nt	6%	8%
NCCCNc1nc(N)c([N+](=O)[O-])c(NC2CCCCC2)n1	-1	-10%	nt	nt	nt
COc1ccc2c(c1)-c1c(ssc1=S)C(C)(C)N2	-1	-16%	14µM*	-10%	16µM*[quencher]
CN(C)c1ccc2c3c(ccc(N(C)C)c13)COC2	-13	-18%	-13%	?	-12%
C=CCNC(=O)c1c(Cl)cnn1-c1ccc(C)cc1	4	-15%	-8%	-3%	1%
COc1ccc(NC(=O)/C(C#N)=C\c2ccc(OCc3ccc(C(=O)O)cc3)c(OC)c2)cc1	8	12%	4µM*	-16%	-21%
COc1cccc(-c2ccc(C3=CC(=O)CC(C)(C)C3=O)cc2)c1OC	nt	-27%	nt	nt	nt
Cc1ccccc1NC(=O)c1c(C)oc2ccc(O)c(CN3CCCCCC3)c12	nt	-21%	?	-1%	-28%
CCOC(=O)N1CCN(c2cc(C)c(C(C)=O)cc2F)CC1	1	-12%	?	2%	3%
N#Cc1c(N2CCCC2)nc(N)c2c(N)nc(N3CCCC3)cc12	-36*	0.32µM*	?	11%	13µM*[quencher]
COc1cc(OC)c(C2CC(=O)N3CN(c4ccc(C)cc4)CSC3=C2C#N)cc1OC (configuration not stated)	-31*	-28%	28µM*	?	-28%
COc1ccc2c(c1)-c1c(sn(-c3ccccc3)c1=S)C(C)(C)N2	-4	-22%	?	?	14µM*[quencher]
O=C(NCCc1c[nH]c2ccccc12)C1CCC(Cn2c(=S)[nH]c3ccccc3c2=O)CC1 (configuration not stated)	1	-16%	?	0%	4µM*[quencher]
O=C(CSc1nc(-c2cccc(Cl)c2)nc2cc(=O)[nH]n12)Nc1ccccc1	nt	-7%	-1%	-6%	-12%
Cc1ccc(OCC(=O)Nc2sc3c(c2C#N)CC(C)(C)NC3(C)C)cc1	2	-1%	-12%	-9%	-16%
CCOC(=O)c1cnc(SC2CC(=O)N(c3ccccc3)C2=O)nc1N (configuration not stated)	4	5%	-19%	-6%	-8%
